According to PubChem BioAssay AID2283123 (EPA ToxCast):
Inconclusive results are not listed. Calls of active or inactive are those of the source. Rule for the calls: active = hit-call score of the fitted dose curve at least 0.9, where 1 is the maximum; inconclusive = response in the unintended direction; inactive = score below 0.9.

Target: rat CYP2E1, Cyp2e1 (gene 25086) (UniProt P05182)
Assay: NVS_ADME_rCYP2E1: NovaScreen (NVS) CYP450-related Enzyme Activity (ADME) Assay for rat CYP2E1
Experimental: NVS_ADME_rCYP2E1 is a biochemical, single-readout assay that uses extracted gene-proteins in a cell-free assay. Measurements were taken 1 hour after chemical dosing in a 96-well plate.NVS_ADME_rCYP2E1 is one of one assay component(s) measured or calculated from the NVS_ADME_rCYP2E1 assay. It is designed to make measurements of enzyme activity, a form of enzyme reporter, as detected with fluorescence intensity signals by Fluorescence technology.Data from the assay component NVS_ADME_rCYP2E1 was analyzed into 1 assay endpoint. This assay endpoint, NVS_ADME_rCYP2E1, was analyzed in the positive analysis fitting direction relative to Acetonitrile as the negative control and baseline of activity. Using a type of enzyme reporter, loss-of-signal activity can be used to understand changes in the enzymatic activity as they relate to the gene Cyp2e1. Furthermore, this assay endpoint can be referred to as a primary readout, because this assay has produced multiple assay endpoints where this one serves a enzymatic activity function. To generalize the intended target to other relatable targets, this assay endpoint is annotated to the cyp intended target family, where the subfamily is xenobiotic metabolism.
Binding assays used specific radioligands (tritiated, iodinated) with non-radioactive competitive displacement ligands in agonist or antagonist protocols (as indicated) and various reference compounds and inhibitors to titrate specific binding to receptors and transporters. Most enzyme assays (CYPs, kinases, phosphatases, proteases, HDACs) used recombinant protein and specific substrates (fluorescence mostly, some colorimetric and radioactive) and inhibitors, followed by a biochemical separation of substrate and product. All assays for the biochemical HTS were initially run in duplicate at a single concentration (10 uM for CYP450 assays and 25 uM for all others). Assay-chemical combinations meeting a pre-defined threshold (e.g., 30% inhibition and other criteria defined below) were then run in singleton concentration-response format with maximum concentration of 20 uM for CYPs and 50 uM for all others. Each assay was run with positive and negative controls, and concurrent controls on every plate. The follow-up (secondary) screen tested active chemical-pairs in concentration series, as well as a few additional assays not tested in the primary screen, some selected negative inactives, and several cases re-run in the concentration series for confirmatory purposes.

Chain of rat CYP2E1, Cyp2e1 (gene 25086) (P05182 whole entry, looked up): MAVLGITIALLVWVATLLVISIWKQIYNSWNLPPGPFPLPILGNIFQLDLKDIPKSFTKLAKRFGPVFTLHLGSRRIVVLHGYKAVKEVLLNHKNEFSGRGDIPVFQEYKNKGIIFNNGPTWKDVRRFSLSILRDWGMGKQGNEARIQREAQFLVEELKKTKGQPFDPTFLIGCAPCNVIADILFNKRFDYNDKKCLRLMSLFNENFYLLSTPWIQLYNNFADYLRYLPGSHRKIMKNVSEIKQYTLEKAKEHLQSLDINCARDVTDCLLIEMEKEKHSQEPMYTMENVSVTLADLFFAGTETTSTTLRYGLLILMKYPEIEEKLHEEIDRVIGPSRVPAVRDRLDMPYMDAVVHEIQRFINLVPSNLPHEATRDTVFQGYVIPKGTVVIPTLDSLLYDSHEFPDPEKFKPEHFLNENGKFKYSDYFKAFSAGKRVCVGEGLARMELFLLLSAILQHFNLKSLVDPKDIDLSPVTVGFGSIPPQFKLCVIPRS

| SMILES | AC50 | outcome |
| --- | --- | --- |
| N#Cc1c[nH]cc1-c1cccc2c1OC(F)(F)O2 | 0.254 µM (active) | – |
| S=C1NCCN1 | – | inactive |
| CC(C1CC1)C(O)(Cn1cncn1)c1ccc(Cl)cc1 (stereo not given) | – | inactive |
| CCOP(=S)(OCC)Oc1ccc2c(C)c(Cl)c(=O)oc2c1 | – | inactive |
| CCCN(CCOc1c(Cl)cc(Cl)cc1Cl)C(=O)n1ccnc1 | 2.54 µM (active) | – |
| COP(=S)(OC)Oc1ccc([N+](=O)[O-])c(C)c1 | – | inactive |
| COP(=S)(OC)SCn1nnc2ccccc2c1=O | – | inactive |
| C[Si](Cn1cncn1)(c1ccc(F)cc1)c1ccc(F)cc1 | 10 µM (active) | – |
| COc1nn(CSP(=S)(OC)OC)c(=O)s1 | – | inactive |
| CNC(=S)S | – | inactive |
